This excerpt belongs to a sample that is enriched for hits.
ER stress death: ER stress cell death inhibition; CSM14.1 thapsigargin ER stress survival, ATP luminescence; relative survival (cellular ATP), % at 15 µg/mL (by protocol); 48,000 tested, 0.33% active;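 active means survival measured by cellular ATP above 50% at 15 µg/ml in the first screen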;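 further: cell death triggered by about 15 µM thapsigargin; ATP read 24 h after thapsigargin was added; plate controls were thapsigargin with DMSO for no effect and DMSO without thapsigargin for full effect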
Starred values were filed as active, the others as inactive.

SMILES	ER stress death
CCOc1cccc(C(=O)Nc2sc(CC)cc2C(=O)OC)c1	8
CCOc1ccc(N2C(=O)S/C(=C\c3ccc(C)cc3)C2=O)cc1	8
CCN1C(=O)c2cccc3c(NC(=O)c4ccc(Oc5ccccc5)cc4)ccc1c23	9
COc1ccc(C(NC(=O)c2ccccc2)c2ccc3cccnc3c2O)cc1 (centres undefined)	7
COc1cc(OC)cc(C(=O)N2CCN(Cc3ccccn3)CC2)c1	0
CCC(=O)NC(c1ccc(N(C)C)cc1)c1ccc2cccnc2c1O (centres undefined)	59*
Cc1ccc2c(c1)NC(c1ccc(F)cc1)C1=C(CC(c3ccccc3)CC1=O)N2 (centres undefined)	1
COc1ccc(CCN=CC2=C(O)CC(C)(C)CC2=O)cc1OC	9
C=CCC1CC=CC(CC=C)(C(O)(CC=C)CC=C)N1 (centres undefined)	-9
COc1cccc(N2C(=O)CC(N3CCN(C(c4ccccc4)c4ccccc4)CC3)C2=O)c1 (centres undefined)	19
COc1ccc(C2CC(=O)C3=C(C2)Nc2ccccc2NC3c2ccccc2)cc1 (centres undefined)	19
O=C(O)/C=C/C(=O)Nc1ccc(OC(F)(F)Cl)cc1	108*
CCCCOC(=O)C1=C(C)NC2=C(C(=O)CC(c3ccccc3)C2)C1c1ccco1 (centres undefined)	68*
CC1=C/C(=N/OS(=O)(=O)c2ccccc2)C=CC1=O	-13
CC(C)(C)c1ccc(S(=O)(=O)N2CCCC2)cc1	4
COc1ccc(C2CC(=O)C3=C(C2)Nc2ccccc2NC3c2cc(C)ccc2C)cc1 (centres undefined)	116*
O=C(Nc1ccc(O)c(-c2nc3ccccc3s2)c1)c1cc([N+](=O)[O-])ccc1Cl	60*
C=CCc1cccc2cc(C(=O)Nc3cccc(C(C)=O)c3)c(=O)oc12	9
Brc1cccc(C=NN2CCN(Cc3ccccc3)CC2)c1	11
O=C1C(Cl)=C(c2ccc(Cl)cc2)C(=O)N1c1ccc([N+](=O)[O-])cc1	1
O=c1oc2cc([N+](=O)[O-])ccc2nc1/C=C(O)/C=C\c1ccccc1	10
O=C1CC(c2ccc(Cl)cc2)CC2=C1C(c1ccccc1F)Nc1ccccc1N2 (centres undefined)	6
CCC(C)NC(=O)c1ccc(CN(c2ccc(C)c(C)c2)S(C)(=O)=O)cc1 (centres undefined)	0
N#C/C(=C\c1ccc(-c2ccc(Cl)c(C(=O)O)c2)o1)C(=O)NCC1CCCO1 (centres undefined)	12
O=C1/C(=C/c2ccc(-c3ccc([N+](=O)[O-])cc3)o2)SC(=S)N1Cc1ccco1	56*
SMILES	ER stress death
C=C(C)CC1(O)CC(c2ccccc2)NC(c2ccccc2)C1CC (centres undefined)	-2
O=C(Nc1ccc(Cl)cc1)Nc1ccc(S(=O)(=O)N2CCc3ccccc32)cc1	0
Cc1cccc(N2C(=O)C(Cl)=C(Nc3ccc(F)cc3)C2=O)c1C	-2
Cc1ccc(-c2nc(N/N=C/c3ccc([N+](=O)[O-])cc3)c3ccccc3n2)cc1	5
Cc1ccc(C2(c3ccc(C)cc3)CC2C(=O)Nc2cccnc2)cc1 (centres undefined)	78*
CCOC(=O)c1ccc(NC2SC(=O)N(c3ccccc3)C2=O)cc1 (centres undefined)	12
CCOc1ccccc1C1Nc2ccccc2NC2=C1C(=O)CC(c1ccc(OC)cc1)C2 (centres undefined)	19
CCCCSc1nnc2c(n1)OC(/C=C/c1ccccc1)Nc1ccccc1-2 (centres undefined)	9
CCOc1ccc2c(C(F)(F)F)cc(=O)oc2c1	-5
COc1ccc(C2CC(=O)C3=C(C2)Nc2ccccc2NC3c2cccc(F)c2)cc1OC (centres undefined)	2
Cc1ccccc1CN1CCN(C(=O)C(c2ccccc2)c2ccccc2)CC1	97*
CCOC(=O)C1=C(O)/C(=C/c2cccs2)SC1=Nc1cccc(Cl)c1	0
CCOc1cc(/C=N\NC(=O)c2ccc([N+](=O)[O-])cc2)cc(Br)c1O	8
CCOc1ccccc1CN(CCc1ccc2c(c1)OCO2)Cc1ccncc1	103*
COc1ccccc1CNC(=O)c1ccc(F)cc1	100*
COC(=O)c1ccccc1NC(=O)COc1ccc(Cl)c(C)c1	6
CCOc1cc(/C=C2\N=C(c3ccccc3)OC2=O)ccc1OCc1c(C)no[n+]1[O-]	2
Cc1cccc(C)c1-n1c(C)cc(/C=N/NC(=O)c2ccncc2)c1C	5
Cc1ccc(NC(=O)CC(=O)NN)cc1	-5
CCCCNCCCCCCOc1ccc(C(C)C)cc1	-19
COC(=O)c1c(N)sc(C)c1-c1ccc(Cl)cc1Cl	10
CSc1nnc2n(-c3ccccc3)c(=O)c3c4c(sc3n12)CC(C(C)(C)C)CC4 (centres undefined)	17
COc1ccccc1CNC(=O)c1ccc(OC)c(OC)c1	11
O=C(N/N=C/c1ccc(Cl)c([N+](=O)[O-])c1)/C(=C\c1ccc2c(c1)OCO2)NC(=O)c1ccccc1	81*
CCOc1ccc(/C=C2/NC(=S)NC2=O)cc1	6
SMILES	ER stress death
CCOC(=O)c1c(C)[nH]c(N=Nc2cccc([N+](=O)[O-])c2)c1C	6
CCOc1ccc(C(=O)Nc2cc(Cl)cc(Cl)c2)cc1Cl	6
CC(=O)NC(c1ccc2c(c1)OCO2)c1ccc2cccnc2c1O (centres undefined)	77*
CC(C)(C)c1ccc(C(=O)N2N=C(c3ccc([N+](=O)[O-])cc3)CC2(O)C(F)(F)F)cc1 (centres undefined)	12
Cc1oc(C(C)(C)C)cc1C(=O)Nc1ccc(O)c(C(=O)O)c1	-1
O=C1CC(c2ccccc2)CC2=C1C(c1ccc(-c3ccccc3)cc1)Nc1ccccc1N2 (centres undefined)	8
C/C(=N\Nc1nc(-c2ccc(C)cc2)nc2ccccc12)c1ccc(N)cc1	-21
Cc1ccccc1C(=O)NNC(=O)c1ccco1	2
O=C(Nc1cccc(S(=O)(=O)c2cccc(NC(=O)c3cccs3)c2)c1)c1cccs1	113*
COc1ccccc1C1Nc2ccccc2NC2=C1C(=O)CC(c1ccccc1)C2 (centres undefined)	0
Cc1ccc(NC(=O)c2ccc(-c3ccc(Br)cc3)o2)c([N+](=O)[O-])c1	2
COc1cccc(C(=O)N2CCN(C3CCCCC3OC)CC2)c1 (centres undefined)	-2
COc1cc(CN2CCN(C(=O)c3ccc([N+](=O)[O-])cc3)CC2)cc(OC)c1OC	9
COc1ccc(C2CC(=O)C3=C(C2)Nc2ccccc2NC3c2cccc(Br)c2)cc1 (centres undefined)	25
O=C(C(c1ccccc1)c1ccccc1)N1CCN(Cc2ccccc2[N+](=O)[O-])CC1	92*
Cc1ccc(P(=O)(CSC(=N)N)c2ccc(C)cc2)cc1	58*
CC(C)CCNC(=O)c1cc(-c2ccccc2)nc2ccccc12	5
C(=N\Nc1nncn1/N=C/c1ccccc1)/c1ccccc1	-23
CCOc1ccc(N(CC(=O)Nc2cccc(C(F)(F)F)c2)S(C)(=O)=O)cc1	-1
COc1ccc(-c2cc3ccccc3oc2=O)cc1OC	2
COc1ccc(CN2CCN(C(=O)c3cccc(F)c3)CC2)cc1OCc1ccccc1	23
CCSc1nc2sc3c(c2c2nnnn12)CCC3	14
O=C(NCc1ccccn1)C(=O)N/N=C/c1ccccc1F	6
COC(=O)CCC(=O)Nc1ccc(C)cc1C	2
COc1ccc(C2CC(=O)C3=C(C2)Nc2ccccc2NC3c2ccc(Cl)c([N+](=O)[O-])c2)cc1 (centres undefined)	104*

Source: PubChem BioAssay (Sanford-Burnham Center for Chemical Genomics)
